Compound activity: PubChem BioAssay, several laboratories
Compounds with a hit are over-represented: about 1.6% of the library has one in this group of screens.
eIF4H FP inh: inhibitors of RNA binding by human eIF4H | eIF4H fluorescence polarization binding assay | inhibition, % at 35 µM | Q15056 | actives 0.94% (n = 290,000) | AID 2012;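 note: calls also rest on retests at 20 µM and on dose response follow-up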
PABP FP inh: blocks human PABP binding to poly(A) RNA. P11940. fluorescence polarization. actives 1% (n = 290,000). inhibition, % at 35 µM;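 note: calls also rest on retests at 20 µM and on dose response follow-up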
PERK inh: human PERK inhibition, primary cell-based screen | CHO PERK-DD fusion, SEAP luminescence translation reporter | Q9NZJ5 | actives 0.17% (n = 220,000) | inhibition, % at 5.6 µM;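 active = inhibition above the mean inhibition of all tested compounds plus 3 SD, set separately per screening campaign, cut at about 2.9% in these data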;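 note: PERK kinase domain activated by AP20187 dimerizer at 100 nM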
Target sequence (Q9NZJ5 whole entry, looked up, the tested form may be a part): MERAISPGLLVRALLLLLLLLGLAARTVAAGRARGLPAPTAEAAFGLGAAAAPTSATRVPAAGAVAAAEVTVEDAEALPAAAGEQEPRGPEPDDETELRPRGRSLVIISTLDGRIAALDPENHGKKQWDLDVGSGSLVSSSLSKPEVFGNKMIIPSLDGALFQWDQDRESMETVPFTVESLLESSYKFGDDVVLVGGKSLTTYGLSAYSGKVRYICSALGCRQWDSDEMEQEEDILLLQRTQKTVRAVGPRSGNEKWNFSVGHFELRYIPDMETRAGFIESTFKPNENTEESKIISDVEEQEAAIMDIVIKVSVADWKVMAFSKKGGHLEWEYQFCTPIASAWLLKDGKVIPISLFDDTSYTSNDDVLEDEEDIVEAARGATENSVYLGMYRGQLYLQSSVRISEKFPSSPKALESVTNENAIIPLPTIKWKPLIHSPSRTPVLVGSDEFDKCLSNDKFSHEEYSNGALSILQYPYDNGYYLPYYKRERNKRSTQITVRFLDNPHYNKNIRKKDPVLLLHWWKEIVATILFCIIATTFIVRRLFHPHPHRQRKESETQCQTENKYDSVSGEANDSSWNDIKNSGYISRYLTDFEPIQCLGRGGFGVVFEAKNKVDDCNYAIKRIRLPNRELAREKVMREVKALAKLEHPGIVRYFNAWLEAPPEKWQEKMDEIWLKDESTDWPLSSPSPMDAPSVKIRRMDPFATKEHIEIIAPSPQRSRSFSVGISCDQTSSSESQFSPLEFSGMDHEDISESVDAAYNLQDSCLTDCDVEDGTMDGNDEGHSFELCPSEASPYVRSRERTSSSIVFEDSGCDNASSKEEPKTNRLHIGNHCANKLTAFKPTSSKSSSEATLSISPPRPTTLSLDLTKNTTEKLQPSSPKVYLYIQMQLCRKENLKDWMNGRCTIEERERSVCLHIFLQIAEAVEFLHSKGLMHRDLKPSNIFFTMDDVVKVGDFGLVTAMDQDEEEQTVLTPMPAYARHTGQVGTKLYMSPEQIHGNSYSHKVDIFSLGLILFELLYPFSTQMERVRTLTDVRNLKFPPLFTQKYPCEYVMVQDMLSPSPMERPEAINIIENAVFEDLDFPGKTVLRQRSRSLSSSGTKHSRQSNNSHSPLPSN
eIF4E 4G PPI: blocks eIF4E binding to eIF4G. P63073+Q04637. TR-FRET eIF4E-eIF4GI(517-606) binding, 2 h. inhibition, % at 21.7 µM. actives 0.37% (n = 220,000);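 active = inhibition above about 30%, limit read from the data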
MLLE-PAM2 inh: blocks PAM2 peptide binding to the PABP1 MLLE domain | P11940 | GST-MLLE / FITC-PAM2 fluorescence polarization | inhibition, % at 20 µM | actives 0.36% (n = 360,000); in the data active = inhibition above about 35%, passing the limit was not always enough
Each line names hits and unclear results; the compound was inactive in the other large screens; [ ] = dose if it differs, or a comment. Unless noted, the rule behind the calls is not given here.

COc1cc(/C=C2\SC(N)=NC2=O)cc(Cl)c1O	PABP FP inh 11 (no result: PERK inh, eIF4E 4G PPI)
CC(=O)Nc1ccc(S(=O)(=O)N[C@@H](C)C(=O)N2CCN(C/C=C/c3ccccc3)CC2)cc1	none (no result: eIF4H FP inh, PABP FP inh, PERK inh, eIF4E 4G PPI)
Cc1ccc2nc(/C(C#N)=C\c3ccc(Oc4ccc(C(F)(F)F)cc4[N+](=O)[O-])cc3)[nH]c2c1	eIF4H FP inh 76, PABP FP inh active
CCOc1ccc(-c2csc(NNC3=NCCCCC3)n2)cc1	MLLE-PAM2 inh 37
Cc1ccc(NC(=O)c2cc3ccccc3oc2=O)cc1S(=O)(=O)N(C)C	PABP FP inh 64
Cc1ccc(C)n1-c1nccc(-c2cccs2)n1	eIF4H FP inh 91, PABP FP inh 32
Cc1ccccc1CC(=O)Nc1ccc(S(=O)(=O)N2CCN(C)CC2)cc1	none (no result: PERK inh, eIF4E 4G PPI)
Cn1c(SCC(=O)N2CCOCC2)nnc1-c1cccc(NC(=O)c2ccccc2)c1	none (no result: eIF4H FP inh, PABP FP inh)
CC(=O)c1[nH]c(C)c(C(C)=O)c1C	none
COC(=O)c1ccc2c(=O)n(NC(=O)C(c3ccccc3)c3ccccc3)c(=S)[nH]c2c1	MLLE-PAM2 inh 38
C/C(=N\NC(=O)c1cc(C)nc2ccccc12)c1ccco1	none
Cc1ccc(NC(=O)CSc2ccc(-c3ccco3)nn2)cc1	none
COc1ccc(OC)c(CN2CCC(C(=O)N3CCN(c4ccccc4F)CC3)CC2)c1	none
O=C(O)CCN1C(=O)c2ccc(NC(=O)C(c3ccccc3)c3ccccc3)cc2C1=O	eIF4E 4G PPI 71
COc1ccc(C(=O)O/N=C(\C)c2cnccn2)cc1	none
COC(=O)C(N)Cc1ccc(O)c(O)c1 (stereo not drawn)	none
CC(C)C(NC(=O)c1cccs1)C(=O)NC1=NCCS1 (stereo not drawn)	MLLE-PAM2 inh 42
CCOC(=O)c1c(/N=C/c2ccc(O)cc2O)sc2c1CCC2	eIF4H FP inh 65, PABP FP inh active (no result: MLLE-PAM2 inh)
CC(C)OCCCNc1ncnc2c1nc1n2CCCC1	eIF4H FP inh 94, PABP FP inh 81 (no result: PERK inh, eIF4E 4G PPI)
O=C(Nc1ccc(S(=O)(=O)Nc2nccs2)cc1)c1ccncc1	none (no result: eIF4H FP inh, PABP FP inh, PERK inh, eIF4E 4G PPI)
CC1(C)Cc2c(sc3nc(NCCN4CCOCC4)n4ncnc4c23)CO1	eIF4E 4G PPI 61
N#C/C(=C/c1ccc(N2CCCCC2)o1)C(=O)Nc1ccc(Cl)cc1	eIF4H FP inh 127
CCc1noc(C)c1C(=O)OCC(=O)NCc1ccccc1OC	none (no result: eIF4H FP inh, PABP FP inh, PERK inh, eIF4E 4G PPI)
COc1cc(C(=S)N2CCN(c3ccccc3Cl)CC2)cc(O)c1O	MLLE-PAM2 inh 42
Cc1ccc(NC(=O)CN2C(=O)S/C(=C\c3cccn3-c3cccc(C(=O)O)c3)C2=O)cc1C	PABP FP inh 32
COC(=O)CNC(c1ccccc1)c1cc(Br)ccc1NC(C)=O (stereo not drawn)	none
Cc1nc(C)c(C(=O)Nc2nc3c(C)cccc3s2)o1	eIF4H FP inh 70, PABP FP inh 11
c1ccc2c(c1)NCC1CCCN21 (stereo not drawn)	eIF4H FP inh 104 (no result: PERK inh, eIF4E 4G PPI)
O=CNn1cnc2c(oc3nc(-c4ccccc4)cc(-c4ccco4)c32)c1=O	eIF4H FP inh 51
Cc1oc(-c2cccc(Cl)c2)nc1CN1CCC(C(=O)NCc2ccco2)CC1	none
O=C(c1sc2cc(F)ccc2c1Cl)N1CCN(c2ccccc2)CC1	eIF4H FP inh 76, PABP FP inh active
O=C(O)c1cccnc1SCc1cn2cc(Cl)ccc2n1	PERK inh 3.0
CC1CC(C)(C)NC(=S)S1 (stereo not drawn)	MLLE-PAM2 inh 41
CC1CCN(C(=O)Cn2c(=O)n(-c3ccc(F)cc3)c(=O)c3sccc32)CC1	none
COc1ccc(C(=S)N2CCCC2)cc1OC	none
CC1(C(=O)NS(=O)(=O)c2ccc3c(c2)CCO3)CCN1C(=O)c1ccccc1CCc1ccccc1 (stereo not drawn)	none (no result: eIF4H FP inh, PABP FP inh, PERK inh, eIF4E 4G PPI)
CC(CC(=O)Nc1nnc(C(C)(C)C)s1)c1ccccc1 (stereo not drawn)	MLLE-PAM2 inh 48 (no result: PERK inh, eIF4E 4G PPI)
COc1ccc(-c2cc(C(=O)N3CCN(c4ccccc4)CC3)c3ccccc3n2)cc1	eIF4H FP inh 57, PABP FP inh active
S=C(c1ccc(N2CCCC2)cc1)N1CCCCC1	none
Cc1cccc(-n2cnc3cc(C(=O)NCC4CCCO4)ccc32)c1 (stereo not drawn)	none (no result: eIF4H FP inh, PABP FP inh, PERK inh, eIF4E 4G PPI)
O=C(O)c1ccccc1-c1ccc(C=c2sc3nc4cc(Br)cnc4n3c2=O)o1	none (no result: eIF4H FP inh, PABP FP inh, PERK inh, eIF4E 4G PPI)
O=[N+]([O-])c1ccc(NN=Cc2cccc3ccccc23)cc1	none (no result: eIF4H FP inh, PABP FP inh, PERK inh, eIF4E 4G PPI)
CCn1c(CSc2nnc(-c3cccnc3)n2-c2ccccc2C)nc2cc(C(=O)O)ccc21	none (no result: MLLE-PAM2 inh)
